# Measurements taken from PubChem BioAssay AID651725 (National Center for Advancing Translational Sciences (NCATS), 2012).
# Screen size: about 360,000 compounds; about 2,000 (0.56%) were called active. About 2% were inconclusive and are not listed. What follows is part of a selection rich in actives, with near analogues and random picks from the rest. Unmarked numbers belong to inactive results. No stated cut-off is given here; in the data, active means activity change below about -65%; inconclusive means mostly about -30% to -63%; inactive means weaker than that.
# Target: Homeobox protein SIX1 (Homo sapiens) + Protein phosphatase EYA2 (Homo sapiens) (UniProt Q15475+O00167)
# Sequence (O00167 whole entry, looked up): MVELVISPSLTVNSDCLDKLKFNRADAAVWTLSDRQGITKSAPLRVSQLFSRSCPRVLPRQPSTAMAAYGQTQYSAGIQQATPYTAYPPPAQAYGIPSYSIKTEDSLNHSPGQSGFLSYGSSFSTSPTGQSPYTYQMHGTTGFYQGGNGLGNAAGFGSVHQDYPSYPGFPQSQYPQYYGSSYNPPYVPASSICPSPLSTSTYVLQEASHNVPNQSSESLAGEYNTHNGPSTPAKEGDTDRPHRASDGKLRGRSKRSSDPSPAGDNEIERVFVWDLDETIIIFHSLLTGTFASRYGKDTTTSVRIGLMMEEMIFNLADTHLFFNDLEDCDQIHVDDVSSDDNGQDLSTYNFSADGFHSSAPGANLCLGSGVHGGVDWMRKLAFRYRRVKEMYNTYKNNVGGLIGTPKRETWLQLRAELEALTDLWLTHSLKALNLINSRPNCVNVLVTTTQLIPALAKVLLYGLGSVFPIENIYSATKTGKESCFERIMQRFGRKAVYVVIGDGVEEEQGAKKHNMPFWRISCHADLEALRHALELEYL
# Sequence (Q15475 whole entry, looked up): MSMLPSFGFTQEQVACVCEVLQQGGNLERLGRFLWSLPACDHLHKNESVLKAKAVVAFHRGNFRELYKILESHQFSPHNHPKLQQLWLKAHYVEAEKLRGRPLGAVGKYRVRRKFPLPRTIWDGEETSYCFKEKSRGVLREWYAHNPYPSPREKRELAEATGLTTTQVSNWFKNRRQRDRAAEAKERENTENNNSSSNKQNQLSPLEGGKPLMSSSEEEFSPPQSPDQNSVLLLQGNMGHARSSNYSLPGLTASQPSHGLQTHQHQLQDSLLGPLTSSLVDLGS
# Assay: qHTS Assay for Inhibitors of the Six1/Eya2 Interaction
# Settings: AlphaScreen GST-Six1/His-Eya2 binding, biochemical; stronger effect = lower value
# Procedure, shortened: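 Compounds are tested against tagged Six1 and Eya2 proteins bridged by glutathione donor and nickel acceptor beads; after a one-hour incubation at 37 °C without light, AlphaScreen emission is recorded.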
# On the % scale 0 is the no-effect control and ±100 the full control effect.
row,Structure (SMILES),activity change
1,COC(=O)[C@@]12C[C@@H](CC(=O)NCc3cccc(C(F)(F)F)c3)C(=O)N(Cc3ccco3)C1=CCC(C)(C)C2,-8.64%
2,CCC(=O)Nc1ccc(C(=O)CSc2nnc(CNc3ccc(Cl)cc3)o2)cc1OC,-0.882%
3,CCOC(=O)c1c(C)oc2ccc(OCC(=O)N(CC)CC)cc12,-68.9% (active)
4,CC(C)N1C(=O)c2ccccc2NC(=O)C1C(=O)NCc1cccs1 (configuration not stated),0%
5,O=S(=O)(NCc1ccccc1)c1ccc(S(=O)(=O)N2CCCC2)cc1,0%
6,CCCCNC(=O)C[C@@H]1C[C@@]2(C(=O)OC)CC(C)(C)CC=C2N(Cc2ccco2)C1=O,-8.69%
7,C=C(C)CNC(=S)N/N=C/c1ccccc1OCC(=O)O,0.44%
8,CCCCNS(=O)(=O)c1ccc2nc(SCC(=O)Nc3cc(C)cc(C)c3)[nH]c2c1,-4.15%
9,CCOC(=O)N1CCN(C(=O)COc2ccc3oc4c(c3c2)CCCC4)CC1,-10.2%
10,Cc1nc2ccccc2nc1N/N=C/c1ccc(O)cc1O,-69.1% (active)
11,CCOC(=O)c1c(C)oc2cc(Br)c(OCC(N)=O)cc12,5.69%
12,CCCOc1ccc(Cc2c(O)nc(N)[nH]c2=O)cc1C,-5.12%
13,COC(=O)C[C@@H]1C=C[C@@H](NS(=O)(=O)c2cccc(OC)c2)[C@@H](CO)O1,-2.42%
14,COc1cccc(-c2ccc3c(c2)S(=O)(=O)c2cccc(C(=O)O)c2C3=O)c1OC,-5.18%
15,Cc1cc(NC(=O)CSc2nnc(-c3ccc(Cl)s3)o2)no1,-86.8% (active)
16,Cc1nnc(N/N=C/c2ccccn2)[nH]c1=O,-72.8% (active)
17,COC(=O)C[C@@H]1C=C[C@@H](NC(=O)c2ccc3c(c2)OCO3)[C@@H](CO)O1,-3.63%
18,COc1ccc(Nc2nc(-c3cccnc3)nc3ccccc23)cn1,-65.3% (active)
19,Cc1cccc(C)c1NC(=O)C(c1cccc2ccccc12)n1c(=O)c(-c2ccco2)nc2ccccc21 (configuration not stated),-22.2%
20,Cc1ccc2c(c1)c1ncnc(N3CCc4ccccc4C3)c1n2C,-7.75%
21,CCOC(=O)N1CCN(C(c2cccnc2)c2ccc3cccnc3c2O)CC1 (configuration not stated),-88.9% (active)
22,COc1cc(C=C(OC(C)=O)c2ccc3c(c2)OCO3)cc(OC)c1OC,-21%

row,Structure (SMILES),activity change
1,COC(=O)[C@]12CCCCC=C1N(Cc1ccco1)C(=O)[C@H](CC(=O)NCCCCc1ccccc1)C2,-13.7%
2,COc1cccc(/C=N\NC(=O)C2=NNC(=O)C2C)c1O (configuration not stated),-90.9% (active)
3,COCCNC(=O)CSc1nc(N)c(NC(=O)c2ccco2)c(=O)[nH]1,2.42%
4,CC(C)(C)OC(=O)NCCCCCNC(=O)c1nc[nH]c1C(=O)NCc1ccccc1,-0.665%
5,Cc1ccc(S(=O)(=O)NC2CCCCCC2)cc1,8.84%
6,CCOC(=O)[C@]12CCCC=C1N(CCC1=CCCCC1)C(=O)[C@H](CC(=O)N1CCCCC1)C2,-1.85%
7,COc1ccc(NC(=O)CSc2ccc(-c3ccco3)nn2)c(OC)c1,-14.2%
8,COc1ccccc1NC(=O)COC(=O)COc1ccccc1F,6.13%
9,COc1ccc(CC(=O)Nc2ccccc2NC(=O)c2ccco2)cc1OC,-2.61%
10,Cc1ccc(-c2ccc(C3=CC(=O)CC(C)(C)C3=O)cc2)cc1,-1.02%
11,CCCCCNC(=O)C1C(=O)Nc2ccccc2C(=O)N1C(C)(C)C (configuration not stated),1.59%
12,COC(=O)c1ccc(Nc2ncnc3sccc23)cc1,-1.71%
13,O=C(Nc1ccccc1F)C1C2C=CC3(O2)C1C(=O)N(c1cccnc1)C3C(=O)NC1CCCCC1 (configuration not stated),4.1%
14,Cc1c(Cl)c([N+](=O)[O-])nn1Cc1ccc(C(=O)N/N=C\c2cc(Cl)ccc2O)o1,-71.9% (active)
15,COc1cccc(CNC(=O)C2CCN(S(=O)(=O)c3cccc4cccnc34)CC2)c1,-4.19%
16,S=c1nc2ccccc2c2nc(-c3cccnc3)[nH]n12,-8.27%
17,CC(=O)/C(=N\Nc1ccc(Cl)cc1Cl)Sc1cccc2cccnc12,-91.1% (active)
18,CCN(CC)CCOc1ccc2c(c1)C(=NNC(=O)c1ccccn1)c1cc(OCCN(CC)CC)ccc1-2,-74.3% (active)
19,CC[C@]1(c2ccccc2OC)C(=O)N(C(=O)OC)N1C(=O)OC,-0.457%
20,C=C1C(=O)OC2C1CCC(C)=CCCC1(C)OC21 (configuration not stated),10.7%
21,C/C(=N\NC(=O)c1ccccc1F)c1ccccn1,-91.6% (active)
22,Cc1cccc(NS(=O)(=O)c2ccc(C)c(C(=O)NCc3cccnc3)c2)c1,-0.175%

row,Structure (SMILES),activity change
1,O=C1NC[C@@H](CCCCN2CCN(CCc3ccc(O)cc3)C(=O)C2=O)N(CC2CCCCC2)C1=O,3.55%
2,O=C(Oc1cccc(C(=S)N2CCOCC2)c1)c1cccc(Cl)c1,-18.4%
3,O=C(CSc1nc2ccccc2o1)N/N=C/c1ccccc1C(=O)O,-67.9% (active)
4,Cc1cccc(N(C(=O)c2ccc(CN3CCOCC3)o2)C(C(=O)NC2CCCCC2)c2ccc(F)cc2)c1 (configuration not stated),0%
5,Cc1cccc(C)c1NC(=O)CN1CCN(c2ccc(F)cc2)CC1,-0.798%
6,CN(C)N=Nc1ccc2nc[nH]c2c1,-72.7% (active)
7,Cc1ccc(NC(=O)CSc2nnc(CNC(=O)c3ccccc3F)o2)cc1Cl,8.8%
8,CCOC(=O)C1C(C)C(C(C)(C)C)N(S(=O)(=O)c2ccc(C)cc2)C1c1ccccc1 (configuration not stated),6.65%
9,Cc1cc([N+](=O)[O-])c(=O)[nH]c1C,4.44%
10,O=C(O)c1ccc2c3c(cccc13)C(=O)N(OS(=O)(=O)c1ccccc1)C2=O,-77.1% (active)
11,O=C(COC(=O)COc1cc(Cl)c(Cl)cc1Cl)NC1CC1,3.24%
12,CN(C)C=NC(=O)c1cccn1-c1ncc(C(F)(F)F)cc1Cl,7.6%
13,O=C(Nc1ccc(F)cc1)C(CCc1ccccc1)N1CCN(CC(=O)N2CCCC2)CC1 (configuration not stated),1.59%
14,COc1ccc(-n2c(C)cc(C(=O)CN3C(=O)NC4(CCc5ccccc54)C3=O)c2C)cc1 (configuration not stated),-14.9%
15,COc1ccc(C(=O)NNC(=O)c2cc(C)[nH]n2)cc1,1.78%
16,CCCCCNC(=O)C(c1ccc(OC)cc1)n1c(=O)c(-c2ccccc2)nc2ccccc21 (configuration not stated),5.06%
17,CCOC(=O)[C@]12CCCC=C1N(CCC1=CCCCC1)C(=O)[C@H](CC(=O)N1CCN(C(=O)c3ccco3)CC1)C2,-5.37%
18,CC(=O)c1cc(CN2CCC(n3nccc3NC(=O)c3ccccc3Cl)CC2)cs1,-1.64%
19,O=C(NCc1ccccc1)C(c1ccc(F)cc1)N1CCN(C(=O)C2CCCO2)CC1 (configuration not stated),20.6%
20,O=C(Nc1cccnc1)c1cc2cc(Br)ccc2oc1=O,17.5%
21,Clc1ccc(-c2nc3ccccn3c2CN2CCSCC2)cc1,-7.53%
22,Cn1c(N)c(C(=O)COC(=O)c2ccc3ccccc3c2)c(=O)n(C)c1=O,-0.607%

row,Structure (SMILES),activity change
1,CCOc1ccc(CCN2C(=O)C(=O)N([C@@H](CC(C)C)CN3CCC[C@H]3CN3C(=O)C(=O)NC[C@@H]3Cc3ccccc3)C[C@@H]2CC(C)C)cc1,-1.05%
2,O=S(=O)(NCCc1ccc(F)cc1)c1cccc2cccnc12,-7.51%
3,O=c1/c(=C/c2ccc(CNS(=O)(=O)c3ccccc3)o2)sc2n1CCN=2,-74.2% (active)
4,CCOc1cccc2c1OC1(CCCCC1)N1N=C(c3cccnc3)CC21 (configuration not stated),-13.8%
5,CN1C(c2ccc(F)cc2)=CS/C1=C(/C#N)c1nnc2n1-c1ccccc1SC2,-14.2%
6,COCCNC(=O)CCCn1c(=O)c2ccccc2n(Cc2cccc([N+](=O)[O-])c2)c1=O,4.87%
7,COc1ccc(OC)c(/C=N/NC(=O)c2ccc[n+](CC(=O)c3ccccc3)c2)c1,-5.56%
8,c1ccc(-c2nccc(-c3ccc(-n4cnc5ccccc54)cc3)n2)nc1,-10.5%
9,CCOC(=O)c1nc(Nc2ccc(C(=O)OC)cc2)c2ccccc2n1,-84.8% (active)
10,O=C(NCCc1ccccc1)/C(=C\c1ccc([N+](=O)[O-])cc1)NC(=O)c1ccccc1,2.96%
11,Cc1cc(NC(=O)c2cccc(N3C(=O)CCC3=O)c2)no1,-70.6% (active)
12,O=C(N[C@H]1CC[C@H](CC(=O)N2CCCCC2)O[C@@H]1CO)c1cccc(F)c1,-8.77%
13,Cc1nc2ccccc2n1CC(=O)N/N=C/c1cccs1,-11.4%
14,CCCCc1c(-c2ccc(Br)cc2)ncn1CCc1ccccc1OC,-13.5%
15,COC(=O)C1=CN(c2c(C)cc(C)cc2C)C(N)=C(C#N)C1c1cccc(F)c1 (configuration not stated),-17.6%
16,CCC(C)CN1C(=O)CN(S(C)(=O)=O)CC1(C)C(=O)Nc1ccc2c(c1)OCCO2 (configuration not stated),16.6%
17,Cc1ccc(Cn2cc(CN3CC(N4CCN(C)CC4)CS3(=O)=O)nn2)cc1 (configuration not stated),2.69%
18,Cc1ccc(C(=O)Nc2c(-c3ccccc3)[nH][nH]c2=O)cc1,3.7%
19,CC(=O)N1Cc2cc(C(=O)NCc3cccc(F)c3)nc(-c3cccc(C4=CCCC4)c3)c2[C@H]1CCO,-15.8%
20,CCOc1ccc(N2C(=O)CSC2=NC#N)cc1,2.91%
21,Cc1ccc(S(=O)(=O)N(CC(=O)N/N=C/c2ccc(F)cc2)c2cccc3cccnc23)cc1,-0.495%
